# CCT chaperon mod – modulators of cytosolic chaperonin (CCT/TRiC) activity | purified chaperonin ATPase assay, HTRF ADP detection, 30 min | activity change, % (test concentration not listed), hits read low | 360,000 compounds, 0.3% hits | AID 651819; in the data active = activity change below about -30%
#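 We incubate TRiC, 40 or 20 nM final, with library compounds at 76 uM and 10 uM ATP for 30 min at 37 °C. ADP formed is detected with Transcreener HTRF reagents after 30 min at room temperature.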
# pAkt inh – inhibitors of Akt phosphorylation | activity change, % for hits at 50 µM | 360,000 compounds, 0.32% hits | Neuro2A IGF-stimulated pAkt S473 HTRF, 20 min; stronger effect = lower value; in the data active = activity change below about -80%; inconclusive = mostly about -51% to -80%
#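 Neuro2A cells in DMEM with 0.5% FBS, overnight at 37 deg C, given compound at single 50 µM final, then IGF (6 nM final) for 20 min at 37 deg C. Lysed; phospho-Akt Ser473 by HTRF after 24 h, 665/615 ratio.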
# CtBP-E1A blk – blocks the CtBP interaction with E1A; AlphaScreen GST-E1A/His-CtBP binding, 1536-well; stronger effect = lower value; activity change, % (no concentration beside the values); 340,000 compounds, 0.49% hits; AID 651724
#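 In 5 uL wells, 23 nL compound meets equimolar GST-E1A and His-CtBP (5X stock 125 nM each) for 2 h, 37 °C. Beads (5X, 50 ug/mL) then 1 h, 37 °C, dark.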
# Six1-Eya2 blk – inhibitors of human Six1/Eya2 interaction. Q15475+O00167. AlphaScreen GST-Six1/His-Eya2 binding, biochemical; stronger effect = lower value. activity change, % (concentration not given with the values). 360,000 compounds, 0.56% hits. AID 651725
#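 GST-Six1 + His-Eya2 (5X stock: 250/500 nM); Tris pH 8.0, 300 mM NaCl, 0.05% BSA, 0.02% Tween 20; GSH donor/Ni acceptor beads; 1 h 37 °C dark; AlphaScreen readout.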
# * hit, by the source's call; i = inactive; u = inconclusive; x = no result given. Sampled rows, rich in hits. Any-hit rate of the full collection: about 1.2%. Rule as the data show it, unless noted: active = activity change below about -65%; inconclusive = mostly about -30% to -63%; inactive = weaker than that. % is scaled to controls: 0 for no effect and ±100 for the full control effect.
SMILES,CCT chaperon mod,pAkt inh,CtBP-E1A blk,Six1-Eya2 blk
COCCCNc1nc2ccccc2[nH]c1=O,0,i,11,0
Cc1cc(NS(=O)(=O)c2ccc(Nc3nc(-c4sc(N)nc4C)cs3)cc2)no1,-3,i,-90*,-91*
O=C(COc1ccc2c(c1)OCO2)Nc1ccccc1C(F)(F)F,-2,i,0,-1
CCOc1nc(C)ccc1-c1noc(C)n1,-1,-110%*,-10,-2
COCc1cc(C)nc2sc(C(=O)Nc3ccccc3F)c(N)c12,0,i,22,27
O=C(COC(=O)c1cccs1)c1ccccc1,-2,-127%*,7,7
O=C(NCc1ccc(OC(F)(F)F)cc1)C1CC(c2ccccc2C(F)(F)F)=NO1 (stereo not given),-1,i,5,5
CC(=NNC(=S)N1CC2CCC(CC2)C1)c1cnccn1,-2,i,-94*,-92*
O=C(CNC(=O)c1cccnc1)N/N=C/c1ccc(O)cc1O,0,i,-86*,-72*
Cc1noc(C)c1COc1ccccc1C(=O)N1CCN(S(=O)(=O)c2cccc(Cl)c2)CC1,-1,i,3,4
CC(C)c1ccc(N(CC(=O)N2CCN(Cc3ccccc3)CC2)S(C)(=O)=O)cc1,-95*,i,0,-4
Cn1c(C(=O)NCc2cccnc2)cc2sccc21,-1,-83%*,2,1
COc1ccc(C(=O)NCC(=O)N2CCN(C(=O)c3ccco3)CC2)cc1,2,i,7,5
CN1C(=O)CC(N2CCN(CC(=O)N3CCCC3)CC2)C1=O (stereo not given),-1,-113%*,13,5
COc1cccc(OCCSc2nnc3sc4ccccc4n23)c1,0,-112%*,u,-19
COc1cccc(/C=N/NC(=O)C(=O)NCc2ccco2)c1O,-2,i,-97*,-89*
N=c1c(C(=O)NCc2ccco2)cc2c(=O)n3ccccc3nc2n1CCc1ccccc1,-5,i,-67*,-78*
COc1cc2c(cc1NC(=O)C(F)(F)F)-c1ccc(NC(=O)C(F)(F)F)cc1C2,-1,i,0,-6
Cc1cc(SCC(=O)N(C)CC(=O)Nc2ccc(F)cc2)nc2ccccc12,0,i,-23,-1
CCC(Sc1nc2ccncc2[nH]1)C(=O)Nc1cc(Cl)ccc1C (stereo not given),0,i,0,-7
c1ccc(-c2nn3c(C4CCCCC4)nnc3s2)nc1,-7,i,-1,1
Oc1cc(Cc2ccccc2)cnc1CN1CCCCC1,-2,i,0,-4
Cc1ccc(Nc2nc(-c3c(C)nc4ncccn34)cs2)cc1,-3,i,-90*,-75*
CCCCn1nnnc1SCC(=O)NCc1ccccc1,-2,-115%*,5,3
COc1ccc(CCNC(=O)CCn2cccc2)cc1OC,1,-101%*,-1,-3
SMILES,CCT chaperon mod,pAkt inh,CtBP-E1A blk,Six1-Eya2 blk
Oc1c(I)cc(I)c2cccnc12,-1,i,-73*,-67*
CCCCn1c(SCC(=O)NNC(=O)c2ccco2)nnc1-c1ccco1,-3,i,x,12
COC(=O)c1cc(Br)ccc1NC(=O)Nc1ccccc1,-1,i,3,3
COc1ccc(C2C3=C(NCCN=C3c3ccccc3)C(=O)N2c2ccccc2)c(OC)c1 (stereo not given),-60*,i,10,3
O=C(CCNS(=O)(=O)c1cccc2nsnc12)NCCC1=CCCCC1,0,-111%*,-13,1
CCN(CC)c1ccc2nc3ccccc3[n+](CC)c2c1,-3,i,-75*,-67*
O=C(COC(=O)c1ccc(Cl)nc1)c1ccc2c(c1)OCCO2,2,i,2,16
O=C(c1ccccc1)C(C(=O)N1CCCCC1)n1ccccc1=O (stereo not given),0,i,15,2
CCOC(=O)c1c(C)[nH]c(C(=O)/C(C#N)=C/c2ccc(OCC)cc2)c1C,-119*,i,-2,0
O=C(c1cc2ccccc2oc1=O)N(Cc1ccccc1)Cc1ccc2c(c1)OCO2,-17,-124%*,-7,-6
COc1ccc(CN2CCC2(C)C(=O)NCCc2c[nH]c3ccccc23)c2ccccc12 (stereo not given),-1,i,-8,-17
O=C(CSc1nc2ccccc2s1)CSc1nc2ccccc2s1,-1,i,-14,3
Cc1ccc(Nc2nc(-c3c(C)nc4ccccn34)cs2)cc1,-3,i,-17,-16
O=[N+]([O-])c1ccc(O)c(/C=N/Nc2nc3ccccc3[nH]2)c1,-7,i,-97*,-92*
CCC(=O)C(C#N)(c1ccc(OC)c(OC)c1)C(C)C (stereo not given),-1,i,x,0
O=C1CSC(=S)N1/N=C/c1ccc(O)c(O)c1O,1,i,-94*,-91*
O=[N+]([O-])c1cccc(N/N=C/c2cc([N+](=O)[O-])ccc2O)c1,-4,i,-10,-17
O=C(O)c1ncn(Cc2ccccc2)c1C(=O)O,-1,x,u,-69*
COc1cc(NC(=O)c2cccs2)c(OC)cc1NC(=O)Cc1ccccc1,0,i,-6,-81*
CCN(CC)S(=O)(=O)c1ccc(C)c(NC(=O)COC(=O)C=C(C)C)c1,0,i,x,-10
C[C@@H]1COc2cccc(N3CCSCC3)c2S(=O)(=O)N1,1,i,-4,10
O=C(Nn1c(C2CCCCC2)nc2ccccc2c1=O)c1ccc([N+](=O)[O-])cc1,-2,i,0,-8
O=C(Nc1nccs1)c1cccc(N2C(=O)c3cccc4c([N+](=O)[O-])ccc(c34)C2=O)c1,0,-109%*,-2,2
COc1cccc(NC(=O)c2ccccc2-c2nc(-c3ccccc3)no2)c1,-2,i,4,12
COc1ccc(-c2csc(NC(=O)Cc3cccc4ccccc34)c2C(=O)O)cc1,0,i,-67*,-67*
SMILES,CCT chaperon mod,pAkt inh,CtBP-E1A blk,Six1-Eya2 blk
O=C(NCc1ccc(F)cc1)C(=O)NCC1OCCCN1S(=O)(=O)c1cccs1 (stereo not given),-3,i,-1,-20
Cc1cccc(C)c1Nc1cn[nH]c1,0,i,6,13
COc1ccc(/C=C/c2ccncc2)cc1,-52*,i,0,4
CCn1cc(/C=C(\NC(=O)c2ccc(OC)c(OC)c2)C(=O)NCCCN2CCOCC2)c2ccccc21,-81*,x,x,-30
Cc1nc(NC(=O)c2ccccc2)sc1C,0,i,x,0
Cn1c(=O)c2nc(-c3ccc(Cl)cc3Cl)oc2c2ccccc21,-3,i,-1,0
CC1CN(C(=O)CCN2C(=O)c3ccccc3C2=O)CC(C)O1 (stereo not given),-2,-117%*,-1,12
O=C(NCC1CCCO1)c1ccc(N2CCCCC2)c([N+](=O)[O-])c1 (stereo not given),0,i,-2,-1

# Screens from PubChem BioAssay.
